We go through 44 compounds from PubChem BioAssay AID1452 (National Center for Advancing Translational Sciences (NCATS), 2008).

Each structure is given as a SMILES string. The campaign covered roughly 150,000 compounds. About 190 (0.13%) were called active. About 2% were inconclusive and are not listed. The full list was thinned out, with actives kept by preference. Unmarked numbers belong to inactive results. Calls follow the shape of the dose curve; as a rule, active = well fitted inhibition curve with a large enough effect; inconclusive = small, poorly fitted or top-dose-only effect; inactive = flat fitted curve, though single readings scatter.
% is scaled to controls: 0 for no effect and ±100 for the full control effect; potency is read from the fitted curve at half-maximal effect.

Polyunsaturated fatty acid lipoxygenase ALOX12 (Homo sapiens), sequence (P18054 whole entry, looked up): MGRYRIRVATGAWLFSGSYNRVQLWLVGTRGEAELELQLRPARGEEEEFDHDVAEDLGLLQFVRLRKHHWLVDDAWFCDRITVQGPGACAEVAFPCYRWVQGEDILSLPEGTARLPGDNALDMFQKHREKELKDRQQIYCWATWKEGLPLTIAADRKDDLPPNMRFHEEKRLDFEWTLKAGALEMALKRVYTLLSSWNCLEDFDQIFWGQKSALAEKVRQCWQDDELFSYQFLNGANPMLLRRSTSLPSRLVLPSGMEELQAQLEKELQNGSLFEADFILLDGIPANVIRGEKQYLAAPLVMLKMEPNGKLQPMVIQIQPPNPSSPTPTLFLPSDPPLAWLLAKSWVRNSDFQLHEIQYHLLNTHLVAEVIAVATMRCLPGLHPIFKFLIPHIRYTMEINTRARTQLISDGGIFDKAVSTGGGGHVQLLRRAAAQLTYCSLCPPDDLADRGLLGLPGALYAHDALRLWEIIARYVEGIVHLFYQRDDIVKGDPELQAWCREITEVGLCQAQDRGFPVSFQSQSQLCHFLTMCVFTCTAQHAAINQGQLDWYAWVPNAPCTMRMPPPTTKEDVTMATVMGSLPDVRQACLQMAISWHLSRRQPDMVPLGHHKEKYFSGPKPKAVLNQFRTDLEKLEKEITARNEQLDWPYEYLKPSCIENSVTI

This test has as its target Polyunsaturated fatty acid lipoxygenase ALOX12 (Homo sapiens) (UniProt P18054). Kind of test: qHTS Assay for Inhibitors of 12-hLO (12-human lipoxygenase). Also: nearly all actives have a fitted effect of over 55% in size. The conditions noted are these: purified 12-hLO, xylenol orange hydroperoxide absorbance; series mostly up to 57.1 µM; activity change, negative = inhibition: at the top concentration. From the text: Assay Provider: Holman, T.R., University of California, Santa Cruz Screening Center PI: Austin, C.P. Screening Center: NIH Chemical Genomics Center [NCGC] Human lipoxygenase 12hLO is a member of the closely related lipoxygenase family of enzymes which catalyze the site-specific oxidation of arachidonic acid to various hormone precursor molecules and as such is a candidate for drug development in a variety of disease areas, such as cancer and inflammation. Inhibition of 12hLO activity was screened by utilizing arachidonic acid as a substrate. The extent of hydroperoxide product formation was measured by a secondary chromogenic reaction in which xylenol orange (XO, Sigma-Aldrich, cat. number 39,818-7) reacts with the ferric ions produced from the reaction between the hydroperoxide and ferrous ions. The Fe(III)-XO complex is characterized with red-shifted absorbance at 560 nm. A purified preparation of human 12hLO was supplied by Professor Ted Holman, University of California, Santa Cruz.
Assay Protocol: Buffer: 25 mM Hepes pH 7.0, 0.01% Triton X-100. Reagents/Controls: Buffer in columns 3 and 4 as negative control (no enzyme). Substrate solution: 40 uM arachidonic acid (Sigma-Aldrich, St. Louis, MO) final concentration dispensed throughout the plate. Enzyme: 150 nM 12hLO final concentration in columns 1, 2, 5-48. Column 1 is neutral (100% activity). Column 2 contained pin-transferred titration of NDGA (nordihidroguaiaretic acid, Sigma-Aldrich, N 5023, top concentration 20 mM in DMSO, then 1:3 dilution in duplicate). (Dilution factor: 23 nL into 4 uL.) Chromogenic detection reagent (divalent iron/xylenol orange, Fe-XO): 200 uM xylenol orange plus 300 uM ferrous ammonium sulfate prepared freshly in 50 mM sulfuric acid. Assay Steps: Three uL of enzyme were dispensed to 1536-well Greiner black clear bottom plates. Compounds and controls (23 nL) were transferred via Kalypsys PinTool. The plates were incubated for 15 min at room temperature, and then 1 uL of substrate solution was added to start the reaction. After room temperature incubation for 30 minutes, 4 uL of Fe-XO solution was added to each well and the plates were incubated for 30 min. The absorbance at 405 and 573 nm were measured using ViewLux (Perkin-Elmer) High-throughput CCD imager and absorbance protocol settings. The 573-to-405 absorbance ratio was used to compute reaction progress.
(qHTS replaces the single test concentration by a dilution series.)
As for `CCCCC/C=C\C[C@H](O)/C=C/C=C/C=C/[C@@H](O)CCCC(=O)O`, the “activity change, negative = inhibition” value is 4.92%.
With `CC(=O)c1ccc2c(ccc3ccccc32)c1`, the “activity change, negative = inhibition” value is -1.61%.
For the compound `COC(=O)/C(C#N)=C/c1occc1C`, the “activity change, negative = inhibition” value was -1.5%.
Consider `C=CC(=O)c1ccc2ccccc2c1`, for which the Potency was 2.51 µM (active).
With `COc1cc(-c2cc(C(=O)OCC(=O)Nc3ccc4c(c3)OCO4)c3ccccc3n2)cc(OC)c1OC`, the “activity change, negative = inhibition” value was 1.97%.
On the same count and under the same terms, the figure for `NC(=O)C[C@@H]1NC(=O)CNC(=O)c2cc([N+](=O)[O-])cc(I)c2NCCC(C(N)=O)NC1=O` (some centres undefined) is -10.2%; for `C=C1c2cccc(OC)c2O[C@H](C(=O)OCC)[C@@H]1CCCCCC` it is -4.96% [at 0.00818 µM].
Same read-out and setting: with `CCCCc1cc2c(s1)CCCC/C2=N/O` the figure was -1.86%.
On to `COc1ccc(/C=C/C(=O)OCC(=O)Nc2cccc(Oc3ccccc3)c2)c(OC)c1`, for which the “activity change, negative = inhibition” value was -1.67%.
On the same count and under the same terms, the figure for `Cc1cccc([C@H]2[C@@H]3C=CC[C@@H](C)[C@@H]3C(=O)N2Cc2ccccc2)c1` is -6.11% [at 0.00818 µM].
On the same count and under the same terms, the figure for `CCCCC/C=C\CC1OC1CCCCCCCC(=O)O` (centres undefined) is -6.12%; for `COc1cccc(NC(=S)NCCCN2CCOCC2)c1` it is -0.748%.
Still for that read-out and setting: the figure for `NNc1nnc(NN)c2ccccc12` is -2.71% [at 0.00818 µM]; for `Cn1cccc1/C=C1\SC(=S)N(NC(=O)c2ccc(Cl)cc2)C1=O` it is -12.2%; for `O=C(COC(=O)c1c2c(nc3ccccc13)/C(=C\c1cccs1)CCC2)Nc1ccccc1Cl` it is -2.57%.
With `COc1cc2c(cc1NC(=O)COC(=O)/C=C/c1ccccc1)oc1ccccc12`, the “activity change, negative = inhibition” value is 0.678%.
On the same count and under the same terms, with `COc1ccc(-n2c(C)cc(C(=O)COC(=O)c3cc(OC)c(OC)cc3NC(=O)c3cccs3)c2C)cc1` the figure was 1.19%; with `CCn1c(=O)cc(SCC(=O)NCCC2=CCCCC2)c2ccccc21`, -12.1%.
The same measure, in the same setting: with `N=C1/C(=C/c2cccn2-c2cccc([N+](=O)[O-])c2)C(=O)N=C2SC=CN12` the figure was -1.46%; with `Cc1ccc(NC(=S)NC(=O)/C=C/c2ccc(Cl)cc2)cc1`, -2.19%.
Same read-out and setting: the figure for `CC1(C)O[C@@H]2C[C@@H]3[C@H]4C[C@@H](F)C5=CC(=O)C=C[C@]5(C)[C@@]4(F)[C@@H](O)C[C@]3(C)[C@]2(C(=O)CO)O1` is -0.431% [at 0.00818 µM]; for `COc1ccc([N+](=O)[O-])cc1NC(=O)C(C)OC(=O)C1c2ccccc2Oc2ccccc21` (centres undefined) it is -0.718%.
Consider `COc1cc(NS(=O)(=O)c2ccc(N/C=C(\C=O)c3nc4cc(Cl)ccc4o3)cc2)nc(OC)n1`, for which the Potency was 15.8 µM (active).
In the case of `Cc1ccc(C(=O)COC(=O)CCN2C(=O)C3C4CC(C(Br)C4Br)C3C2=O)cc1` (centres undefined), the “activity change, negative = inhibition” value is -1.03%.
On the same count and under the same terms, the figure for `COc1ccc(Br)cc1C(=O)NC(=S)Nc1cc(-c2nc3ccccc3[nH]2)ccc1C` is -4.68%; for `CC(C)CCN1C(=O)c2ccc(C(=O)Nc3cccc(S(N)(=O)=O)c3)cc2C1=O` it is 3.13%; for `CCCCCCCC1=Cc2ccc(F)cc2C(C(C(=O)OC)C(=O)OC)N1C(=O)OC` (centres undefined) it is 0.612% [at 11.4 µM].
Same read-out and setting: the figure for `Cc1ccc(S(=O)(=O)N2CCC(=O)N([C@H](COCc3ccccc3)Cc3ccccc3)CC2)cc1` is 0.261% [at 0.00818 µM]; for `COc1ccc(C2NC(=S)NC3=C2CCc2ccccc23)cc1OC` (centres undefined) it is -17.3%; for `Cn1nccc1CNC(=O)c1ccnn1C` it is 0.98%.
On the same count and under the same terms, the figure for `O=C(Cc1ccccc1)NC(=S)Nc1ccc(N2CCCCC2)cc1` is -4.31%; for `O=C(Nc1ccc(N2C(=O)c3cccc4cccc(c34)C2=O)cc1)c1ccc(N2CCCCC2)c([N+](=O)[O-])c1` it is -0.132%.
With `COc1ccc(CCC(=O)OCC(=O)Nc2ccc(C)c(S(=O)(=O)N(C)C)c2)cc1`, the “activity change, negative = inhibition” value was -0.448%.
Same read-out and setting: with `N#C/C(=C/c1ccc(N2CCCCC2)o1)C(=O)NCCc1c[nH]c2ccccc12` the figure was -7.08%.
The same measure, in the same setting: the figure for `C[C@H]1Cc2c(-c3ccccc3)nc3c(c2CO1)CN(S(=O)(=O)c1ccc(Cl)c2nonc12)CC3` is -3.11% [at 11.4 µM].
Consider `Cc1ccc(NC(=S)Nc2ncccc2C)c(C)c1`, for which the Potency is 17.8 µM (active).
As for `O=C(Cn1nc(CNc2ccc(Cl)cc2)[n+]2c1CCCCC2)c1ccc(Cl)cc1`, the “activity change, negative = inhibition” value is -14.1%.
For `O=C(CSc1ccccc1)Nc1nnc(/C=C/c2ccccc2)s1`, the “activity change, negative = inhibition” value is 2.65%.
On the same count and under the same terms, the figure for `CC(C)CN(C(=O)CN1CCN(S(=O)(=O)c2ccccc2)CC1)c1c(N)n(CC(C)C)c(=O)[nH]c1=O` is 3.56%; for `COc1cc(OC)c2c(c1)OC(=O)CC2c1cc(OC)c(OC)c(OC)c1` (centres undefined) it is -5.58% [at 0.00818 µM]; for `Brc1ccc(C2=NCCC(c3ccccc3)O2)cc1` (centres undefined) it is 0.263% [at 0.00818 µM].
Still for that read-out and setting: with `Cn1cccc1/C=N/NC(=O)c1ccc(OC(F)(F)C(F)F)cc1` the figure was -1.04%; with `C=CCNC(=S)N/N=C/c1ccc(OCc2ccccc2)cc1`, -3.94%.
In the case of `Cc1ccccc1-c1ccc(C(=O)O)s1`, the activity change, negative = inhibition is 1.22% [at 0.00818 µM].
